Laboratory results as given in PMC12350791.

Key:
Actin, cytoplasmic 1 = Actin, cytoplasmic 1 (UniProt P60709); assay: cross-linking mass spectrometry
[1] = target: DNA replication licensing factor MCM5 (UniProt P33992); assay: cross-linking mass spectrometry
[2] = target: Acidic leucine-rich nuclear phosphoprotein 32 family member B (UniProt Q92688); assay: cross-link between two proteins; cross-linking mass spectrometry
Ankyrin-1 = Ankyrin-1 (UniProt P16157); assay: as above
[3] = target: Centrosomal protein of 85 kDa (UniProt Q6P2H3); assay: as above
[4] = target: Heterogeneous nuclear ribonucleoprotein K (UniProt P61978); assay: as above
Filamin-C = Filamin-C (UniProt Q14315); assay: as above
Sequence of Filamin-C (Q14315 whole entry): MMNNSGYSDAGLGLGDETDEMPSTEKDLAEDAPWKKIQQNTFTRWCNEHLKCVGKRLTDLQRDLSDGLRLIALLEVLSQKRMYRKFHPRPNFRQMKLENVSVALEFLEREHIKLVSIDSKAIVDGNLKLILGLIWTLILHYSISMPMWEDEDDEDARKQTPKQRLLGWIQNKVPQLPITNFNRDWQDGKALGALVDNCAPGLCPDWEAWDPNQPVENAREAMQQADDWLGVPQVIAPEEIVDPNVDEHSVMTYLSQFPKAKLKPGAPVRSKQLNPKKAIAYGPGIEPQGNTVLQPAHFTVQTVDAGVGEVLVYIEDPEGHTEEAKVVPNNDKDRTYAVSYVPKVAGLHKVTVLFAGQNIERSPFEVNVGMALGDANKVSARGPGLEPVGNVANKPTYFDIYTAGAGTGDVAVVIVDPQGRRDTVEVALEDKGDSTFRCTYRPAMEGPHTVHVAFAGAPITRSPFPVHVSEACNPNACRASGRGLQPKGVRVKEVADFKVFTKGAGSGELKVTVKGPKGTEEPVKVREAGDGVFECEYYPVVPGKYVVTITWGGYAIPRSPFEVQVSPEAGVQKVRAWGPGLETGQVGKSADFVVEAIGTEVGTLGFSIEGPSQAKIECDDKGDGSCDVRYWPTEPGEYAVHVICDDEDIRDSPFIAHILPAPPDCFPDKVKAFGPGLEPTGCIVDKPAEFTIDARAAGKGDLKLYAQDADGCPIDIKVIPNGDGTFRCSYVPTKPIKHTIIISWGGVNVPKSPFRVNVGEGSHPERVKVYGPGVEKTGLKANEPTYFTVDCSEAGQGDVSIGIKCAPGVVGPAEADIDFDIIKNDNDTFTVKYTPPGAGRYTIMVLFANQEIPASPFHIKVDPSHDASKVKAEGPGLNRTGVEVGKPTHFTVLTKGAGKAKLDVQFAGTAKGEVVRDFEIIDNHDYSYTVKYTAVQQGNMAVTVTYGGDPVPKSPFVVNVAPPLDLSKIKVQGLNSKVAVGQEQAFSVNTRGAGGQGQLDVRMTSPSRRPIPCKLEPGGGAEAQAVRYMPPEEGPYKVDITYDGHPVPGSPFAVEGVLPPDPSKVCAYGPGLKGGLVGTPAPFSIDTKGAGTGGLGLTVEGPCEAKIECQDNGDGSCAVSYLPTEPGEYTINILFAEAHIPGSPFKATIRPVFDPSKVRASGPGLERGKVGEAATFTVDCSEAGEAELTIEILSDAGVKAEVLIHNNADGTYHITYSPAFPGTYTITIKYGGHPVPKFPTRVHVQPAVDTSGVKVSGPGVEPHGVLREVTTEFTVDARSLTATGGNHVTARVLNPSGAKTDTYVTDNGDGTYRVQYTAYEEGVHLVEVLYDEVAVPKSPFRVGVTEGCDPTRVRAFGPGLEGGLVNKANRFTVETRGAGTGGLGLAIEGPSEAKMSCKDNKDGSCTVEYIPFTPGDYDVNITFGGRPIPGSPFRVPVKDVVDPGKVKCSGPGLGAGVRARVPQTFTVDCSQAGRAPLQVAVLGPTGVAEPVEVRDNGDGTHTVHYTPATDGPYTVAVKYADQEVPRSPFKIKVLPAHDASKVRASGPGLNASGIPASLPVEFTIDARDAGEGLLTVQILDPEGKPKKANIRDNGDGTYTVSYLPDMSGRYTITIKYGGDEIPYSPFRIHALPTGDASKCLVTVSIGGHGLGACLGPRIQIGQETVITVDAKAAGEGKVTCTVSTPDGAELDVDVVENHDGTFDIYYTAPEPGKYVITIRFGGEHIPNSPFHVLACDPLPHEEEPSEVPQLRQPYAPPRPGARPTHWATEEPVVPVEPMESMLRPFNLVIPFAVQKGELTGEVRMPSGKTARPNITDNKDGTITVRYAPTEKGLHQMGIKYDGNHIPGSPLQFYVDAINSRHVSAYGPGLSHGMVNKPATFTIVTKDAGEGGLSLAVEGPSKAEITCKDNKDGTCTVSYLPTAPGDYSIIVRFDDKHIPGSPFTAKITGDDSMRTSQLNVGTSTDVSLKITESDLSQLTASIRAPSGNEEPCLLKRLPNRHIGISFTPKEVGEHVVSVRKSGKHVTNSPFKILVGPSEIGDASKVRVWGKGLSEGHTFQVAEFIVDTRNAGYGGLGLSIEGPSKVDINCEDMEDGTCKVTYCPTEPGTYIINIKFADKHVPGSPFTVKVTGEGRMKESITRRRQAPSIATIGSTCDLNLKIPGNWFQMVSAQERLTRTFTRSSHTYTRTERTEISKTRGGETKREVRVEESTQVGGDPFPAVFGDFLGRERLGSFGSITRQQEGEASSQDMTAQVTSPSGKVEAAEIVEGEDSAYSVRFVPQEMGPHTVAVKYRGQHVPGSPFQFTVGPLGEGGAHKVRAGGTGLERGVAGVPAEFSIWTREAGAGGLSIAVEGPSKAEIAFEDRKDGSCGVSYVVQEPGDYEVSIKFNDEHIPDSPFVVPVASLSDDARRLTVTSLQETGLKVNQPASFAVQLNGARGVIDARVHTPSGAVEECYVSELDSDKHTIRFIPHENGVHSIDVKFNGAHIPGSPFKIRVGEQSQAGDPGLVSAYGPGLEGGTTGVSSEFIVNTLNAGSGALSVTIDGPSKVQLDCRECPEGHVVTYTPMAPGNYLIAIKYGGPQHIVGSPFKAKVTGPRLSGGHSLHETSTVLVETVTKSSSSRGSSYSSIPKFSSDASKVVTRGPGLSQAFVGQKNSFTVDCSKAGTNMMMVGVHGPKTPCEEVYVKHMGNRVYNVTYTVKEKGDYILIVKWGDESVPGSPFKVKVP

[5] = target: Heterogeneous nuclear ribonucleoprotein A/B (UniProt Q99729); assay: as above
[6] = target: Heterogeneous nuclear ribonucleoprotein M (UniProt P52272); assay: as above
Sequence of Heterogeneous nuclear ribonucleoprotein M (P52272 whole entry): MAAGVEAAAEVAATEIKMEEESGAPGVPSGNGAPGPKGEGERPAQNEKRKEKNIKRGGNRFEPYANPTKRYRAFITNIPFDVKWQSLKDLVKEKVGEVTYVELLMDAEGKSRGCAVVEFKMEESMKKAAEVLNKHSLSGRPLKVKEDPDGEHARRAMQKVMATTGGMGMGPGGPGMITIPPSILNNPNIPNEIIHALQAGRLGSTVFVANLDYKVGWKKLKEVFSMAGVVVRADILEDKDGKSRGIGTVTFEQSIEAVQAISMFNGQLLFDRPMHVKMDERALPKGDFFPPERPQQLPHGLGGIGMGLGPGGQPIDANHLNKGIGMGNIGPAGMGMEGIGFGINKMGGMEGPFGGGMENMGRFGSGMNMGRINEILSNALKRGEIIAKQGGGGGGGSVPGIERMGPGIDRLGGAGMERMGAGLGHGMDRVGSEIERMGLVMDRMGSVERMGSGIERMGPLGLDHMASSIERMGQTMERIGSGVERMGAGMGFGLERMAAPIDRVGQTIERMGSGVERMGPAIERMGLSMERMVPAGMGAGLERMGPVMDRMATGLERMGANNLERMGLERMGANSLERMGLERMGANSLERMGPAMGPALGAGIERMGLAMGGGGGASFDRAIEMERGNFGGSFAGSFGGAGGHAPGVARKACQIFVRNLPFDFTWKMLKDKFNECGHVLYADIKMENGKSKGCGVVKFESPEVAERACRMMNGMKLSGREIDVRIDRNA

[7] = target: Leucine--tRNA ligase, cytoplasmic (UniProt Q9P2J5); assay: as above
Plastin-1 = Plastin-1 (UniProt Q14651); assay: as above
Sequence of Plastin-1 (Q14651 whole entry): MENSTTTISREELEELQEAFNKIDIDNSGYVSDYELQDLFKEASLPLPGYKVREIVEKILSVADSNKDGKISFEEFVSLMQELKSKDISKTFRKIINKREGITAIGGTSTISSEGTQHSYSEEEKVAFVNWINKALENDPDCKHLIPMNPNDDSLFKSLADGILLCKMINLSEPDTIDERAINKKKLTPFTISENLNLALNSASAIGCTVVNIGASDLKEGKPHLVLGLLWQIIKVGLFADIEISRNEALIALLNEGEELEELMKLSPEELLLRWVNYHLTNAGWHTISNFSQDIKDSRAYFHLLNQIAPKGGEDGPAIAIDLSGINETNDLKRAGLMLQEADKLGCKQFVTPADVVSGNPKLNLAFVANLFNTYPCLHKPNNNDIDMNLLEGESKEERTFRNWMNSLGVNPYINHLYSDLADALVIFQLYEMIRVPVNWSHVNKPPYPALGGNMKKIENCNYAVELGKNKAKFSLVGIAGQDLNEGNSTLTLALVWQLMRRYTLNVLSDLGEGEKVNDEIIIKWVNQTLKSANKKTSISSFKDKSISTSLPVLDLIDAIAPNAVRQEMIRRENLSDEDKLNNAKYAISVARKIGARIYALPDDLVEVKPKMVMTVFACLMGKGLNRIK

[8] = target: Platelet-activating factor acetylhydrolase IB subunit alpha1 (UniProt Q15102); assay: as above
Sequence of Platelet-activating factor acetylhydrolase IB subunit alpha1 (Q15102 whole entry): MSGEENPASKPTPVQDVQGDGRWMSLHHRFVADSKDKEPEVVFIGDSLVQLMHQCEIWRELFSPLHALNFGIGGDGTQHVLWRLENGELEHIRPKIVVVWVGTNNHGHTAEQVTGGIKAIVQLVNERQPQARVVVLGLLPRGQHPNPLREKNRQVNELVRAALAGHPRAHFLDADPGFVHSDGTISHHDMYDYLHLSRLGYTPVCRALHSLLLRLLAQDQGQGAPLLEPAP

[9] = target: Splicing factor 3B subunit 3 (UniProt Q15393); assay: as above
Tubulin alpha-4A chain = Tubulin alpha-4A chain (UniProt P68366); assay: as above
Tubulin beta-2B chain = Tubulin beta-2B chain (UniProt Q9BVA1); assay: as above
Tubulin beta-4B chain = Tubulin beta-4B chain (UniProt P68371); assay: as above
Zincore component SEPHS1 = Zincore component SEPHS1 (UniProt P49903); assay: as above
[10] = target: Heterogeneous nuclear ribonucleoproteins C1/C2 (UniProt P07910); assay: cross-link between two proteins; affinity purification or IP with mass spectrometry; cross-linking mass spectrometry
[11] = target: Heterogeneous nuclear ribonucleoprotein F (UniProt P52597); assay: as above
[12] = target: RNA binding motif protein, X-linked-like-1 (UniProt Q96E39); assay: as above

Sequence of Heat shock protein HSP 90-beta, P08238 (P08238 whole entry): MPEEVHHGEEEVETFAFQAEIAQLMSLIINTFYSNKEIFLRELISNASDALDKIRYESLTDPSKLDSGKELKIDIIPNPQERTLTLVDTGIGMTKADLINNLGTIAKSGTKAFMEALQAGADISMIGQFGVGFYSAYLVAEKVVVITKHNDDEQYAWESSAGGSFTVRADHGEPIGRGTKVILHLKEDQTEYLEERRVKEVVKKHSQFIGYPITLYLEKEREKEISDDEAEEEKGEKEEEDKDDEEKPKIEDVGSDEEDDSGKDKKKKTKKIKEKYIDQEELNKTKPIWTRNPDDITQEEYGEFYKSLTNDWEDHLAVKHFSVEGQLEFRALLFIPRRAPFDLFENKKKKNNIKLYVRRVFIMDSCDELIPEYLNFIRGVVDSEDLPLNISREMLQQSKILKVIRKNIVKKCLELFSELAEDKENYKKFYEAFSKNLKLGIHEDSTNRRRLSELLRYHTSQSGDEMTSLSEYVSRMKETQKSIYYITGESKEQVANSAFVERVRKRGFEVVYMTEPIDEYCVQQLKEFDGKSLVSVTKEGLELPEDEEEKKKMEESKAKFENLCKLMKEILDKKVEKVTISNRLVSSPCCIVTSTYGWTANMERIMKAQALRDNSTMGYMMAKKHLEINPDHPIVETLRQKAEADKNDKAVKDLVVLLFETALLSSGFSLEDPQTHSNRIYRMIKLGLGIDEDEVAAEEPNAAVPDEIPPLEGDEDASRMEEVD

Substance: Formin-like protein 1, O95466
- listed as a hit (Actin, cytoplasmic 1): yes

Substance: DNA replication licensing factor MCM4, P33991
- listed as a hit [1]: yes

Substance: Acidic leucine-rich nuclear phosphoprotein 32 family member A, P39687
- listed as a hit [2]: yes

Substance: Spectrin alpha chain, erythrocytic 1, P02549
- listed as a hit (Ankyrin-1): yes

Substance: Heat shock protein HSP 90-beta, P08238
- listed as a hit [3]: yes
- listed as a hit [4]: yes

Substance: Filamin-B, O75369
- listed as a hit (Filamin-C): yes

Substance: Heterogeneous nuclear ribonucleoprotein A1, P09651
- listed as a hit [5]: yes

Substance: Matrin-3, P43243
- listed as a hit [6]: yes

Substance: Isoleucine--tRNA ligase, cytoplasmic, P41252
- listed as a hit [7]: yes

Substance: Plastin-2, P13796
- listed as a hit (Plastin-1): yes

Substance: Platelet-activating factor acetylhydrolase IB subunit alpha2, P68402
- listed as a hit [8]: yes

Substance: Splicing factor 3B subunit 2, Q13435
- listed as a hit [9]: yes

Substance: Stathmin, P16949
- listed as a hit (Tubulin alpha-4A chain): yes

Substance: Tubulin alpha-1C chain, Q9BQE3
- listed as a hit (Tubulin beta-2B chain): yes

Substance: Elongation factor 1-alpha 1, P68104
- listed as a hit (Tubulin beta-4B chain): yes

Substance: Heterogeneous nuclear ribonucleoprotein D-like, O14979
- listed as a hit (Zincore component SEPHS1): yes
- listed as a hit [10]: yes

Substance: Heterogeneous nuclear ribonucleoproteins C1/C2, P07910
- listed as a hit [11]: yes
- listed as a hit [12]: yes
